This is a sample that favours compounds with a hit; in the whole collection about 5.7% have one here.
DRD3 antagonist – D3 dopamine receptor (human) antagonism | 2.5% of 360,000 active | max response, negative = inhibition, % | P35462 | D3R cells, DiscoveRx beta-arrestin luminescence, antagonist mode; stronger effect = lower value; in the data active = max response below about -50%; inconclusive = no clear call, values can overlap the other calls
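Cells plated overnight at 1500 cells/well, then exposed to library compounds with dopamine controls for 90 minutes at 37 degrees C. DiscoveRx reagent added for 30–60 minutes at room temperature; luminescence read, quantitative HTS format.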
GLP1R ag – agonists of human GLP-1 receptor; P43220; HEK293 GLP-1R CRE-luciferase, luminescence, 4-6 h; cells express a hypersensitive GLP-1R form; Potency, µM (titrated, usually from 45.6 µM), usual class: activators; 0.007% of 380,000 active; AID 624172
Target sequence (P43220 whole entry, looked up): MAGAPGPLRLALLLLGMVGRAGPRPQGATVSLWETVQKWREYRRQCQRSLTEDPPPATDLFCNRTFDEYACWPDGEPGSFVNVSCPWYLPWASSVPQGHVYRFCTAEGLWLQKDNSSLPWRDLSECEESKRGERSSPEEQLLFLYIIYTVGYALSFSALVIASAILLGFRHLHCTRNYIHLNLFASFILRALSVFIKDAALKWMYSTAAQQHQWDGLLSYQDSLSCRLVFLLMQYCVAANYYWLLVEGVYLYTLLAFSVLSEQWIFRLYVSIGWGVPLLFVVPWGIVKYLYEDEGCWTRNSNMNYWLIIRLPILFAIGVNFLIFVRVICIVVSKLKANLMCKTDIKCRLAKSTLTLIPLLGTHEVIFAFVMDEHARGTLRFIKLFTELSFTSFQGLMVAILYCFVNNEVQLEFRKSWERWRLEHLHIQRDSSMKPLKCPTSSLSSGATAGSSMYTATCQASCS
GLP1R cytotox – cytotoxic in the GLP-1 receptor inverse agonist counter-screen | HEK293 cAMP-luciferase reporter cells, luminescence, 24 h | Potency, µM (highest dose often 38.3 µM), hits mostly inhibitors | 0.13% of 410,000 active;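 note: loss of luciferase light is scored as toxicity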
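Here, cytotoxicity is scored as loss of luminescence. The MLSMR collection was tested on cells seeded in medium containing 10% Nu serum, with a 24 hr compound exposure preceded by 12 hours of culture.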
DRD3 agonist – activates the human D3 dopamine receptor. 0.58% of 410,000 active. D3R DiscoveRx beta-arrestin cells, luminescence, 90 min. max activation, %. P35462. AID 652048; in the data active = max activation above about 30%
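Cells at 1500/well, incubated overnight, then treated with pinned compounds (dopamine as control) for 90 min at 37 degrees C. DiscoveRx reagent added for 30 - 60 minutes at room temperature; luminescence read.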
ClpP mod – qHTS Assay for Activators of ClpP. purified B. subtilis ClpP, FRET peptide cleavage, 20 min. Potency, µM (highest dose often 57.5 µM). 1.9% of 340,000 active. AID 651965, 2013; active = well fitted falling curve with a large enough effect; inconclusive = small, poorly fitted or top-dose-only effect; inactive = no such curve, though single readings can be large or run the other way; note: the source files actives as falling curves though it sought activators and does not explain the sign; nearly all actives have a fitted effect of over 65% in size
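Buffer: 100 mM Tris/HCl pH8, 100 mM KCl, 0.05% low protease BSA, 2.5% glycerol, 0.01% Tween-20. ClpP 10 microg/mL final; 20 min RT; delta FRET normalized to ADEP and DMSO controls.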
GLP1R inv ag – inverse agonists of human GLP-1 receptor | P43220 | HEK293 GLP-1R CRE-luciferase, luminescence, 24 h; GLP-1R form is constitutively active | Potency, µM (doses to about 38.3 µM), usual class: inhibitors | 1.6% of 410,000 active | AID 624417; note: nearly all actives have a fitted effect of over 55% in size
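Stable HEK293 clone (constitutively active GLP-1R + cAMP-response luciferase); 200 cells/uL plated, 12 h pre-culture, compound 24 hr, 37 deg C/5% CO2; detection reagent 12 min RT; luminescence.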
Numbers stand for hits; . = inactive; ? = inconclusive; / = no result given. Unless noted, calls come from the whole dose curve; as a rule, active = well fitted curve in the direction sought with a large enough effect; inconclusive = small, poorly fitted or top-dose-only effect, or another doubt; inactive = no such curve, though single readings can be large; an effect the other way counts as inactive or inconclusive.

SMILES	DRD3 antagonist	GLP1R ag	GLP1R cytotox	DRD3 agonist	ClpP mod	GLP1R inv ag
Cc1cccc(C)c1NC(=O)C(c1ccnc2ccccc12)n1c(=O)c(-c2ccco2)nc2ccccc21 (stereo not given)	.	/	.	.	.	.
O=C(N/N=C/c1ccc(N2CCOCC2)s1)c1ccccc1Br	.	.	.	.	/	.
Cc1ccc(-n2c(-c3ccccc3)c[nH]c2=S)cc1	.	.	?	41	.	.
Nc1c(N(CCC2=CCCCC2)C(=O)Cc2ccc(F)cc2)c(=O)[nH]c(=O)n1Cc1ccccc1	.	.	.	.	.	.
COc1cccc(N(CC(=O)NCCN2CCOCC2)S(=O)(=O)c2ccccc2)c1	.	.	.	.	17.8µM	.
Cc1ccc(Cl)cc1N1CCN(C(=O)c2ccc(CS(=O)c3ccccc3)o2)CC1 (stereo not given)	/	/	?	.	.	?
Cc1ccc(NC(=O)C(C)c2ccc(-c3ccccc3)c(F)c2)cc1 (stereo not given)	.	.	.	.	35µM	?
Cc1cc(C)cc(N(CC(=O)NCCc2ccc(Cl)cc2)S(=O)(=O)c2c(C)noc2C)c1	/	.	.	.	.	.
Cc1ccc(S(=O)(=O)Nc2ccccc2C(=O)Nc2nc(-c3ccc(F)cc3)cs2)cc1	.	.	?	.	15.8µM	3.16µM
CCc1ccccc1Nc1ncnc2c1cnn2-c1ccc(Cl)cc1	/	/	.	.	31.6µM	?
COc1ccccc1Nc1c2c(nc3ccc(NC(=O)c4ccccc4F)cc13)CCCC2	/	/	?	.	.	?
CC[C@@H](C)[C@H](N)C(=O)O	/	/	/	.	/	/
COCCCNC(=O)c1cn(CC(C)C)c(=O)c2c1c1ccccc1n2C	.	.	.	.	31.6µM	.
CC1(Cc2ccc(C(F)(F)F)o2)C(=O)Nc2ccc(-c3cccc(C(F)(F)F)c3)cc21 (stereo not given)	.	.	?	.	.	10µM
CN(Cc1ccccc1)c1cc(Cl)nc(N)n1	.	.	.	38.4	.	.
Cc1ccc(-c2c(C(=O)N/N=C/c3c[nH]c4ccccc34)nnn2-c2nonc2N)cc1	.	.	.	.	.	3.2µM
Cc1ccc(NC(=S)NCc2ccc(F)cc2)cc1	.	.	?	.	/	?
COc1ccc(CN(C)C(=O)c2cc(-c3ccccc3)nc3ccc(C)cc23)c(OC)c1	.	.	?	.	?	5.6µM
Cc1cc2nc3c(=O)[nH]c(=O)nc-3n(CC(O)C(O)C(O)COP(=O)(O)O)c2cc1C (stereo not given)	/	.	/	/	/	/
COC(=O)CSc1nnc(-c2ccncc2)n1N	.	.	.	.	.	.
Cn1c(=O)c2c(nc(Br)n2CC(=O)c2cccs2)n(C)c1=O	.	.	.	.	28µM	.
CCOc1ccc(NC(=O)c2sc3nc4c(c(-c5ccc(OC)cc5)c3c2N)C(=O)CC(C)(C)C4)cc1	/	/	.	.	.	.
COCCNC(=S)N/N=C(\C)c1ccc2cc(OC)ccc2c1	.	?	3.2µM	.	.	?
O=C(Nc1sc2c(c1C(=O)NCC1CCCO1)CCC2)c1cc(=O)c2ccccc2o1 (stereo not given)	/	/	.	.	.	.
COc1ccc(C2C(C#N)=C3NC(=O)c4c(sc5c4CCCCC5)N3C3=C2C(=O)CC(C)(C)C3)cc1 (stereo not given)	-87	.	.	.	.	?
SMILES	DRD3 antagonist	GLP1R ag	GLP1R cytotox	DRD3 agonist	ClpP mod	GLP1R inv ag
CCc1ccc(CNC(=O)C(CC)n2nc(C)c3c(C)n(-c4ccccc4)nc3c2=O)cc1 (stereo not given)	/	/	.	.	.	?
COc1cc(S(=O)(=O)N2CCC(O)(c3cccc(C(F)(F)F)c3)CC2)ccc1-n1cnnn1	-82.1	.	.	.	.	.
O=[N+]([O-])c1cccc(OCCN2CCC(Cc3ccccc3)CC2)c1	-102	.	?	.	/	?
COc1ccc(CNCc2cccc(Cl)c2)cc1	-50	.	.	.	.	.
COC(=O)c1cc2c(n1S(=O)(=O)c1ccc(C)cc1)C(=O)C(=O)c1[nH]cc(C(=O)OCc3ccccc3)c1-2	.	.	4µM	.	.	?
COC(=O)c1sc(N2C(=O)c3oc4cc(C)c(C)cc4c(=O)c3C2c2ccccc2F)nc1C (stereo not given)	/	/	.	.	.	.
CCN(CC)CCNC(=O)c1ccc(NC(=O)c2cccc(S(=O)(=O)N3c4ccccc4CC3C)c2)cc1 (stereo not given)	.	.	?	.	.	5.6µM

Assay outcomes as filed in PubChem BioAssay.
